From PubChem BioAssay
WT yeast gro inh: growth inhibition of WT yeast, mitochondrial fusion screen. mitochondrial fusion phenotypic screen, WT strain. inhibition, % at 10 µM. 190,000 tested, 2.1% active. AID 1362; in the data active means inhibition above about 58%; tested in S. cerevisiae
CHOP inhibitor: blocks CHOP induction under ER stress; inhibition, % at 10 µM; AID 2732; 220,000 tested, 3.8% active; CHO-K1 CHOP-promoter luciferase, tunicamycin-induced, 15-18 h;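 active means compounds that reduced the stress-induced luciferase reporter signal by more than about 70% of percent inhibition, limit read from the data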;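 further: 0% = tunicamycin plus vehicle and 100% = wells without tunicamycin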
RAM network inh: inhibitors of the yeast RAM network. S. cerevisiae dse1pr::URA3 reporter, 5-FOA growth OD615, 2 d; analog-sensitive cbk1-as2 kinase mutant strain. inhibition, % at 50 µM. 190,000 tested, 1.8% active;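 active means inhibition above a set limit, 3 SD over mean compound inhibition, cut at about 8.4% in these data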;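 further: 0% = DMSO-only wells with no growth and 100% = 10 µM 1-NA-PP1 full growth; inhibition rescues growth on 5-FOA so higher OD means more RAM inhibition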
L major viab: inhibitors of Leishmania major promastigote growth; Leishmania major promastigotes, resazurin fluorescence viability; inhibition, % at 10 µM; 200,000 tested, 9% active; AID 1063; in the data active means inhibition above about 50%;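 further: promastigotes grown with compound for 44 hours at 28 °C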
The depositor's hits bear a star. Sampled rows, rich in hits. Any-hit rate of the full collection: about 13%.

What do the screens show for `COc1ccc([N+](=O)[O-])cc1N=Cc1c(O)n(CCc2ccccc2)c(=O)n(C(C)C)c1=O`?
WT yeast gro inh: 21.3; CHOP inhibitor: 36.3; RAM network inh: 11.2*; L major viab: 27.1

What do the screens show for `C[C@H]1C2Cc3ccc(O)cc3C1(C)CCN2CC1CC1` (stereo partly drawn)?
CHOP inhibitor: -9.8

Results for CN1C(=O)N(C)C(=O)C2(Cc3c(nc4ccccn4c3=O)N3CCc4ccccc4C32)C1=O (stereo not drawn) ?
WT yeast gro inh: 11.6; CHOP inhibitor: 16.6; RAM network inh: 2.5; L major viab: 70.3*

Results for CN(C)c1ccc(/C=C2/C(=O)NC(=O)N(Cc3ccco3)C2=O)cc1 ?
WT yeast gro inh: -2.4; CHOP inhibitor: -15.3; RAM network inh: 0.1; L major viab: -1.4

How did O=C1NC(=O)C(=Cc2ccccc2OCCOc2ccc([N+](=O)[O-])cc2)C(=O)N1 do in these assays?
WT yeast gro inh: 21.0; CHOP inhibitor: -11.2; RAM network inh: -0.5; L major viab: 64.0*

Results for Cc1cccn2c(=O)c3c(nc12)N1CCC(Cc2ccccc2)CC1C1(C3)C(=O)N(C)C(=O)N(C)C1=O (stereo not drawn) ?
WT yeast gro inh: 32.0; CHOP inhibitor: 27.0; RAM network inh: 2.4; L major viab: 58.6*

Results for CC[n+]1c(/C=C/C=C/c2ccc(N(C)C)cc2)sc2ccccc21 ?
CHOP inhibitor: 63.7

What do the screens show for `CC1OC1P(=O)(O)O` (stereo not drawn)?
CHOP inhibitor: 2.1

What do the screens show for `N#CC1=C(N)Oc2cc(O)ccc2C1c1ccc2c(c1)OCO2` (stereo not drawn)?
WT yeast gro inh: -4.4; CHOP inhibitor: 7.3; RAM network inh: 1.2; L major viab: 5.8

Results for CCOC(=O)c1c(C)[nH]c(C(=O)C(C)N2CCCC2)c1C (stereo not drawn) ?
WT yeast gro inh: 9.7; CHOP inhibitor: 12.6; RAM network inh: 1.2; L major viab: -3.7

Results for O=P(Nc1cccc(F)c1)(Oc1ccccc1F)Oc1ccccc1F ?
CHOP inhibitor: 75.6*

Results for CN1C(=O)C(=Cc2ccccc2OCCOc2ccc([N+](=O)[O-])cc2)C(=O)N(C)C1=O ?
WT yeast gro inh: 6.2; CHOP inhibitor: 1.5; RAM network inh: -1.2; L major viab: 77.8*

How did CC(C)N(Cc1ccco1)/N=C/c1c(O)n(Cc2ccccc2)c(=O)[nH]c1=O do in these assays?
CHOP inhibitor: 1.9

What do the screens show for `COc1ccccc1-n1c(Cc2ccccc2)nc2ccccc2c1=O`?
WT yeast gro inh: -23.8; CHOP inhibitor: 17.4; RAM network inh: -0.2; L major viab: -0.5

How did CCCCn1c(NC(=O)c2ccco2)c(C(=O)OCC)c2nc3ccccc3nc21 do in these assays?
WT yeast gro inh: -20.8; CHOP inhibitor: -51.1; RAM network inh: 4.0; L major viab: 75.8*

How did CCCCC1(CCCC)C(=O)NC(=Nc2cccc(C)c2)NC1=O do in these assays?
WT yeast gro inh: 3.0; CHOP inhibitor: 79.5*; RAM network inh: 3.0; L major viab: 25.9

Results for C=CCN1CC[C@]23CCCCC2[C@H]1Cc1ccc(O)cc13 (stereo partly drawn) ?
CHOP inhibitor: -3.1

What do the screens show for `CC(C)CCn1c(N)c(C(=O)OCC2CCCO2)c2nc3ccccc3nc21` (stereo not drawn)?
WT yeast gro inh: 10.2; CHOP inhibitor: 22.8; RAM network inh: 1.5; L major viab: 53.5*

What do the screens show for `Cc1c(C=O)c2ccccc2n1Cc1ccc([N+](=O)[O-])cc1`?
WT yeast gro inh: 12.0; CHOP inhibitor: 20.7; RAM network inh: 1.4; L major viab: 5.7

What do the screens show for `CNC(=O)OCC[N+](C)(C)C`?
CHOP inhibitor: 68.8

How did Oc1ccccc1/C=N/NP(=S)(c1ccccc1)c1ccccc1 do in these assays?
WT yeast gro inh: 44.9; CHOP inhibitor: 40.7; RAM network inh: 8.6*; L major viab: 9.0

What do the screens show for `Fc1cccc(F)c1-c1nc(-c2ccc(Cl)cc2)no1`?
CHOP inhibitor: -20.1

Results for COc1c(C)cc(C(=O)C2CCCN(C3CCOCC3)C2)cc1C (stereo not drawn) ?
WT yeast gro inh: -7.2; CHOP inhibitor: 8.4; RAM network inh: -0.2; L major viab: 97.3*

What do the screens show for `O=C1NC(=S)N(c2ccccc2)C(=O)C1C(c1ccncc1)C1C(=O)NC(=S)N(c2ccccc2)C1=O` (stereo not drawn)?
WT yeast gro inh: -0.1; CHOP inhibitor: -5.7; RAM network inh: 1.0; L major viab: -6.6
